Test results reported in PubChem BioAssay AID602229 (The Scripps Research Institute Molecular Screening Center, 2012).
Out of some 360,000 compounds screened, about 1,300 (0.36%) were called active. The list comes from a sample in which actives are over-represented; it also holds similar structures and randomly drawn compounds. Values without a mark were called inactive.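 How the source made its calls: active means inhibition above the mean of all tested compounds plus 3 SD (cut at about 70% in these data); inactive means the rest.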

Target: Photoreceptor-specific nuclear receptor (Homo sapiens) (UniProt Q9Y5X4)
Test: NCOR release from NR2E3 in cells – cell-based, luminescence, CHO-S, Gal4-NCOR/VP16-NR2E3, primary screen (AID 602229);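 further: 0% = DMSO with NR2E3 transfected cells and 100% = cells lacking NR2E3 construct; higher means lower luciferase signal from less NR2E3 corepressor binding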
Conditions: CHO-S Gal4-NCOR/VP16-NR2E3 two-hybrid, luciferase; at 3.98 µM; active compounds read high

Sequence of Photoreceptor-specific nuclear receptor (Homo sapiens) (Q9Y5X4 whole entry, looked up, the tested form may be a part): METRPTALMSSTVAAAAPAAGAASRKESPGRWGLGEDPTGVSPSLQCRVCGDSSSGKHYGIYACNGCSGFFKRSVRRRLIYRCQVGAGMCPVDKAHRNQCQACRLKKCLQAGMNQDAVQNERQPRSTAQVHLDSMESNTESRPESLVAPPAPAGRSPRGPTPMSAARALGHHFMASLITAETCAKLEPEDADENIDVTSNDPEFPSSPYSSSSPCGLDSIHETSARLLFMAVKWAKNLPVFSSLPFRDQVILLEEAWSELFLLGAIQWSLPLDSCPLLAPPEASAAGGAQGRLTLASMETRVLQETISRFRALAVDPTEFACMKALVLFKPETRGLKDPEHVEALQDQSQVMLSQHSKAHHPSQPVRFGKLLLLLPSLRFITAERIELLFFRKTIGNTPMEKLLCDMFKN

Structure (SMILES)	inhibition of corepressor binding
Nc1nc(-c2sc3nc4c(cc3c2N)CCCC4)nc(N2CCOCC2)n1	-56.6%
COc1cc(OC)cc(C2=Cc3ccccc3C(CC(=O)c3ccco3)N2c2ccc(-c3cnc(OC)nc3)cc2)c1 (configuration not stated)	-30.9%
O=S(=O)(Nc1ccc(-c2ccc(N3CCOCC3)nn2)cc1)c1cc(Cl)ccc1Cl	-41.5%
CCCCC(NS(=O)(=O)c1ccc(C)cc1)C(=O)Oc1ccc2c3c(c(=O)oc2c1)CCC3 (configuration not stated)	-22.6%
Cc1ccc(NC(=S)N(CCN(C)C)Cc2cccs2)cc1C	-15.7%
CC1(C)O[C@@H]2CC3C4C[C@H](F)C5=CC(=O)C=CC5(C)C4C(O)CC3(C)[C@]2(C(=O)CO)O1 (some centres not stated)	7.42%
O=C(/C=C/c1ccc(F)cc1)NC(=S)NNC(=O)c1cccnc1	-36.2%
COC(=O)c1ccc(C(=O)NC2CC(C)(C)Cc3c2cnn3-c2ccc(F)cc2)nc1 (configuration not stated)	-87.5%
CCc1nc(N2CCN(C(C)=O)CC2)c2c3c(sc2n1)CCCC3	-27.3%
Cc1ccc(N(CCC(=O)O)S(=O)(=O)c2cccc(C(F)(F)F)c2)cc1	4.8%
Cc1ccsc1CNn1cnnc1SCc1ccccc1F	1.17%
COc1ccc(OCCNS(=O)(=O)Cc2ccccc2)cc1	-15.6%
O=C(NNS(=O)(=O)Cc1ccccc1)c1ccc([N+](=O)[O-])cc1	0.72%
Cc1cc(C(=O)NC2CC(C)(C)Cc3c2cnn3-c2ccccc2)n[nH]1 (configuration not stated)	-26.5%
COc1ccc(S(=O)(=O)N2CCc3ccccc32)cc1C(=O)Nc1cc(S(C)(=O)=O)ccc1Cl	-23.6%
OC(c1ccc(Cl)cc1)c1ncc(-c2ccc(Cl)cc2)[nH]1 (configuration not stated)	71.4% (active)
CCCCC(=O)N(c1ccc(OC)cc1)C1C=CS(=O)(=O)C1 (configuration not stated)	-26%
COCC(=O)N1CCc2ccc(NC(=O)c3ccccc3Cl)cc2C1	-6.67%
C=CCn1c(C23CC4CC(CC(C4)C2)C3)n[nH]c1=S	-1.8%

Structure (SMILES)	inhibition of corepressor binding
CN(CC(=O)Nc1cccc(F)c1)C(=O)C1=COCCO1	-5.12%
CCOC(=O)N1CCN(C(=O)C2CCCN(c3ncnc4c3sc3cccc(F)c34)C2)CC1 (configuration not stated)	-2.23%
Cc1[nH]n(C(N)=S)c(=O)c1N=Nc1ccc(Cl)cc1Cl	-3.9%
CCNC(=O)N1CCNC(=O)C1CC(=O)Nc1ccc(C(=O)OCC)cc1 (configuration not stated)	-12.7%
CCN1/C(=C\c2ccc3ccccc3[n+]2CC)Sc2cc(C)ccc21	89.4% (active)
C=CCn1c(SCC(=O)c2ccc(Br)cc2)nnc1C(C)NC(=O)Cc1ccc(OC)cc1 (configuration not stated)	22.7%
COc1ccccc1OCCNC(=O)CCNC(=O)c1ccccc1Cl	-15.5%
Cc1ccc(C)c(NC(=O)CN(C)C(=O)c2ccc3ncsc3c2)c1	-19.7%
O=C(NC(Nc1nc2ccc([N+](=O)[O-])cc2s1)(C(F)(F)F)C(F)(F)F)c1ccccc1	102% (active)
COc1ccccc1Oc1ccc(S(=O)(=O)Nc2cccnc2)cc1	96.3% (active)
Cc1nc2ccccc2c(C(=O)O)c1-c1ccccn1	-21.4%
COc1cc(CCC(=O)Nc2ccncc2Cl)cc(OC)c1OC	-4.52%
CS(=O)(=O)N1CCN=C1SCc1ccc(F)cc1	-6.15%
CCCOC(=O)c1[nH]c2c(c1C)C(=O)CC(c1cc(OC)c(OC)c(OC)c1)C2 (configuration not stated)	70.4% (active)
COC(=O)[C@]12CCCCC=C1N(Cc1ccco1)C(=O)[C@H](CC(=O)NCCCCc1ccccc1)C2	-23.9%
CCCCN1C[C@H](c2ccc(Br)cc2)[C@@H](CC(=O)Nc2ccc(Br)cc2)C1=O	-20.7%
C[C@H](CO)N1C[C@H](C)[C@H](CN(C)CC2CC2)Oc2ccc(NC(=O)CCN3CCOCC3)cc2C1=O	-4.02%
Cc1ccc(NS(=O)(=O)c2ccc(-c3coc(C)n3)cc2)c(C)c1	73.5% (active)
N#CCCN(C(=O)Nc1ccc(Cl)c(Cl)c1)C1CCCCC1	-1.19%

Structure (SMILES)	inhibition of corepressor binding
COc1ccc(S(=O)(=O)N2CCCC2)c(C)c1C	-29.4%
CCOCc1c(C(=O)N2CCN(Cc3ccc(Br)s3)CC2)oc2ccccc12	-14.4%
COc1ccc(Nc2ncnc3ccc(Br)cc23)c(OC)c1	85.3% (active)
COc1cc(C(=O)NCc2nnc(SCC(=O)Nc3nc4ccc(C)cc4s3)o2)cc(OC)c1OC	-10.1%
CCCc1nc2sc3c(c2c(=O)n1NC(=O)CCCl)CCCC3	2.18%
CN(C)C1CN(Cc2cn(Cc3ccccc3)nn2)S(=O)(=O)C1 (configuration not stated)	-4.65%
OC(c1ccc(F)cc1)c1ncc(-c2cccc(C(F)(F)F)c2)[nH]1 (configuration not stated)	30.1%
O=C(/C=C/c1ccc([N+](=O)[O-])o1)NNC(=O)c1ccc(F)cc1	101% (active)
Cc1sc2ncnc(SCC(=O)NC3CCS(=O)(=O)C3)c2c1C (configuration not stated)	11.1%
Cc1ccc(C)c(S(=O)(=O)N2CCN(c3ncnc4sccc34)CC2)c1	85.8% (active)
CCOC(=O)C1CCN(S(=O)(=O)c2c(C)noc2C)CC1	-11.3%
COC(=O)c1ccccc1NC(=O)C1CCN(S(=O)(=O)c2cc(OC)ccc2OC)CC1	-0.68%
CCOC(=O)N1CCN(C(=O)C2CCN(c3ncnc4c3sc3cccc(F)c34)CC2)CC1	78.5% (active)
Cc1ccc(S(=O)(=O)N2CCN(C(=O)COC(=O)CNC(=O)c3ccc(C(C)(C)C)cc3)CC2)c(C)c1	1.29%
CC1=C(C(=O)Nc2ccccc2)C(c2cccs2)C(C#N)=C(SCC#N)N1 (configuration not stated)	-12.8%
Cc1ccc(F)cc1NC(=O)Cc1nn(C)c(=O)c2ccccc12	96.1% (active)
CN(Cc1cn(Cc2ccc(C(F)(F)F)cc2)nn1)C1CN(Cc2cn(Cc3ccc(C(F)(F)F)cc3)nn2)S(=O)(=O)C1 (configuration not stated)	86% (active)
Fc1cccc(CSc2nnc3ccc(-c4ccncc4)nn23)c1	6.42%
c1ccc(-c2nccc(-c3ccc(-n4cnc5ccccc54)cc3)n2)nc1	34.3%
